From PubChem BioAssay (EPA / NIEHS)
Inconclusive results are not listed. Activity calls are given as the source filed them. The calls were made as follows: active = hit-call score of the fitted dose curve at least 0.9, where 1 is the maximum; inconclusive = response in the unintended direction; inactive = score below 0.9.

Biological target: human RAR-related Orphan Receptor beta (RORb), RORB (gene 6096) (UniProt Q92753)
Assay: ATG_RORb_TRANS: Attagene TRANS-FACTORIAL HepG2 Assay for human RAR-related Orphan Receptor beta (RORb) (AID 2283010)
Method: ATG_TRANS is a cell-based, multiplexed-readout assay that uses HepG2, a human liver cell line, with measurements taken at 24 hours after chemical dosing in a 24-well plate.ATG_RORb_TRANS is one of 30 assay component(s) measured or calculated from the ATG_TRANS assay. It is designed to make measurements of mRNA induction, a form of inducible reporter, as detected with fluorescence intensity signals by Reverse transcription polymerase chain reaction (RT-PCR) and Capillary electrophoresis technology.Data from the assay component ATG_RORb_TRANS was analyzed into 1 assay endpoint. This assay endpoint, ATG_RORb_TRANS, was analyzed in the positive analysis fitting direction relative to DMSO as the negative control and baseline of activity. Using a type of inducible reporter, measures of mRNA for gain-of-signal activity can be used to understand the reporter gene at the transcription factor-level as they relate to the gene RORB. Furthermore, this assay endpoint can be referred to as a primary readout, because this assay has produced multiple assay endpoints where this one serves a reporter gene function. To generalize the intended target to other relatable targets, this assay endpoint is annotated to the nuclear receptor intended target family, where the subfamily is orphan.
Human liver HepG2 cells are transiently transfected with multiple reporter transcription units (MRTUs) in 6-well plates using FuGene 6 reagent (Roche; 3 ml FuGene/1 mg DNA). The MRTU constructs are regulated by a cis-regulating element (promoter). […] A major difference between the CIS and TRANS system is that in CIS activities of endogenous TFs are measured, whereas the TRANS assay evaluates changes in activities of exogenous, chimeric NR-Gal4 proteins. […] At the end of 24 hour incubation, total RNA was isolated using TriZol reagent (Invitrogen). The isolated RNA is then reverse-transcribed using oligo(dT) primer and Mo-MLV reverse transcriptase (Invitrogen) with DNAse I (Ambion) treatment for 30 min. The one-tenth of the produced cDNA was amplified by PCR using Taq DNA polymerase (Invitrogen) and two reporter sequence-specific primers. The PCR products were fluorescently labeled by primer extension with 6-arboxyfluorescein (6-FAM) 5'-labeled reporter sequence-specific primer (2 min at 95 C, 20 s at 68 C and 10 min at 72 C) and these products were digested with 5U of HpaI (New England Biolabs) for 2h at 37 C. The fragments were purified using Qiaquick PCR columns (Qiagen), analyzed on an ABI 3130xL genetic analyzer (Applied Biosystems) with peak positions identified by using a set of X-rhodamine (ROX)-labeled MapMarker1000 molecular weight standards (BioVentures). The raw capillary electrophoresis data was processed using Attagraph software (Attagene).

Sequence of human RAR-related Orphan Receptor beta (RORb), RORB (gene 6096) (Q92753 whole entry, looked up): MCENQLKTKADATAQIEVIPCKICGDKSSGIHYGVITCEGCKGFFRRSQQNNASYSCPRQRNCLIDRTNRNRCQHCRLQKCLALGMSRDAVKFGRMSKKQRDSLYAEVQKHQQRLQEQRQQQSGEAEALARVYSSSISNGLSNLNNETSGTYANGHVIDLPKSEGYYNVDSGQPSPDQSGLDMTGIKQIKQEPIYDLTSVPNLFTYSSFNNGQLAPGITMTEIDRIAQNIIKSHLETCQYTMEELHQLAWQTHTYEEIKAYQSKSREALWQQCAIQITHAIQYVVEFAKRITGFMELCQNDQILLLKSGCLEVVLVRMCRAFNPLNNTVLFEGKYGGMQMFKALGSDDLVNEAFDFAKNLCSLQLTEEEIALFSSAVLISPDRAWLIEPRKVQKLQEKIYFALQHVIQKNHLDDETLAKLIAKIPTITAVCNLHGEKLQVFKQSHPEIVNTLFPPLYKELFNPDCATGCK

**Q.** For `CO[C@@H]1[C@H](OC(=O)NC(=O)CCl)CC[C@]2(CO2)[C@H]1[C@@]1(C)O[C@@H]1CC=C(C)C`, which outcome is on record?
**A.** inactive

**Q.** For `c1ccc(NNc2ccccc2)cc1`, which outcome is on record?
**A.** inactive

**Q.** With `CN(C)c1ccccc1` as the compound, how does the outcome read?
**A.** inactive

**Q.** How did the outcome turn out when `CCNS(=O)(=O)C(F)(F)C(F)(F)C(F)(F)C(F)(F)C(F)(F)C(F)(F)C(F)(F)C(F)(F)F` was run?
**A.** inactive

**Q.** `O=C(Nc1ccccc1)c1ccccc1I` was tested. Which outcome did it give?
**A.** inactive

**Q.** Which outcome does the source give for `[As]#[In]` here?
**A.** inactive

**Q.** How did the outcome turn out when `OCCCl` was run?
**A.** inactive

**Q.** Which outcome does the source give for `Nc1cc(Cl)cc(C(=O)O)c1Cl` here?
**A.** inactive

**Q.** `C[C@]12C=CC3=C4CCC(=O)C=C4CC[C@H]3[C@@H]1CC[C@@H]2O` was tested. Which outcome did it give?
**A.** inactive

**Q.** Which outcome does the source give for `COC(=O)Nc1nc2ccccc2[nH]1` here?
**A.** inactive

**Q.** How did the outcome turn out when `c1ccc2c(c1)-c1cccc3cccc-2c13` was run?
**A.** inactive

**Q.** `N#CC(Br)(Br)C(N)=O` was tested. Which outcome did it give?
**A.** inactive

**Q.** For `Cc1ccc(N)cc1`, which outcome is on record?
**A.** inactive

**Q.** For `Cc1ccc(N)c(N)c1`, which outcome is on record?
**A.** inactive

**Q.** With `ClC1=C(Cl)[C@]2(Cl)[C@H]3[C@H]([C@@H]4C=C[C@H]3C4)[C@@]1(Cl)C2(Cl)Cl` as the compound, how does the outcome read?
**A.** inactive

**Q.** How did the outcome turn out when `CCC12COCN1COC2` was run?
**A.** inactive

**Q.** Which outcome does the source give for `COC(=O)c1ccccc1N` here?
**A.** inactive

**Q.** How did the outcome turn out when `CCCCC(CC)COC(=O)c1ccc(C(=O)OCC(CC)CCCC)c(C(=O)OCC(CC)CCCC)c1` (configuration not stated) was run?
**A.** inactive

**Q.** With `[Cl-].[Cl-].[Hg+2]` as the compound, how does the outcome read?
**A.** inactive

**Q.** How did the outcome turn out when `O=[N+]([O-])C(Br)(CO)CO` was run?
**A.** inactive

**Q.** With `CNC(=O)Oc1cccc2c1OC(C)(C)C2` as the compound, how does the outcome read?
**A.** inactive

**Q.** Which outcome does the source give for `C[N+](C)(C)CC1CO1` (configuration not stated) here?
**A.** inactive
